Rows were chosen to be rich in hits. Some 17% of all compounds tested hit in one or more screens of this group.
ClpP mod: qHTS Assay for Activators of ClpP | purified B. subtilis ClpP, FRET peptide cleavage, 20 min | hit rate 1.9% among 340,000 | AID 651965, 2013 | Potency, µM (doses to about 57.5 µM), without a hit: at the top dose activity change, negative = active; active means well fitted falling curve with a large enough effect; inconclusive means small, poorly fitted or top-dose-only effect; inactive means no such curve, though single readings can be large or run the other way; further: the source files actives as falling curves though it sought activators and does not explain the sign; nearly all actives have a fitted effect of over 65% in size
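Buffer: 100 mM Tris/HCl pH8, 100 mM KCl, 0.05% low protease BSA, 2.5% glycerol, 0.01% Tween-20. ClpP 10 microg/mL final; 20 min RT; delta FRET normalized to ADEP and DMSO controls.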
TDP1 inh: qHTS Assay for Inhibitors of Tyrosyl-DNA Phosphodiesterase (TDP1); Tyrosyl-DNA phosphodiesterase 1 (Homo sapiens), Q9NUW8; recombinant TDP1, AlphaScreen DNA substrate cleavage; Potency, µM (titrated, usually from 130 µM), inactives show top-dose activity change, negative = inhibition, usual class: inhibitors; hit rate 0.28% among 350,000; AID 485290, 2010; further: on the % scale 0 is the no-effect control and ±100 the full control effect; nearly all actives have a fitted effect of over 40% in size
Target sequence (Q9NUW8 whole entry, looked up): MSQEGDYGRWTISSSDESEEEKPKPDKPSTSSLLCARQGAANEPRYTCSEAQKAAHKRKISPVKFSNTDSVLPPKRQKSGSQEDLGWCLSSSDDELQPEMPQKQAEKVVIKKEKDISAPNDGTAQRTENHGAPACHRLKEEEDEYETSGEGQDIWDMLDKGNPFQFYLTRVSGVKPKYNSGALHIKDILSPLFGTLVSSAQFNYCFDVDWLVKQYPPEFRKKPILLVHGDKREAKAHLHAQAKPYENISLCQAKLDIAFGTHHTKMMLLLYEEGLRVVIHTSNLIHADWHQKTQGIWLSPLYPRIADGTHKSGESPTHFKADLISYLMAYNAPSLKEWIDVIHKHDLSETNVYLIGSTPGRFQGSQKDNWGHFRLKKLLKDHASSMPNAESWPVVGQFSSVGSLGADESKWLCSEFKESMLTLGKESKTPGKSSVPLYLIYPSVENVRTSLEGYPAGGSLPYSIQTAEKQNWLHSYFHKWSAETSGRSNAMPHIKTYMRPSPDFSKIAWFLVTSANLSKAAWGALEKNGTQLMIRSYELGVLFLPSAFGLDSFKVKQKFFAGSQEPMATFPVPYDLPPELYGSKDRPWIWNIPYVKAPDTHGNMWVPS
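Recombinant E. coli-expressed Tdp1 (1 nM) preincubated with compound 15 min at RT, then 5'-biotin/3'-phosphotyrosine-FITC DNA substrate (15 nM) added for 5 min. AlphaScreen beads (10 ug/ml) added, 10 min RT; tyrosine-FITC cleavage read as signal loss.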
TDP1 cell noCPT: qHTS for Inhibitors of human tyrosyl-DNA phosphodiesterase 1 (TDP1): qHTS in cells in absence of CPT; DT40 Tdp1-/- hTDP1 cells, no CPT, ATP luminescence, 48 h; Potency, µM (highest dose often 46.2 µM), without a hit: at the top dose activity change, negative = growth inhibition, hits mostly inhibitors; hit rate 15% among 420,000; further: on the % scale 0 is the no-effect control and ±100 the full control effect; nearly all actives have a fitted effect of over 55% in size
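Seeded 400 DT40-hTDP1 cells/well (vehicle DMSO, no 20 nM CPT); pinned compounds; ≥48 hr at 37 °C; CellTiter-Glo luminescence as viability measure.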
TDP1 cell CPT: qHTS for Inhibitors of human tyrosyl-DNA phosphodiesterase 1 (TDP1): qHTS in cells in presence of CPT | chicken DT40 Tdp1-/-;hTDP1 cells + 20 nM CPT, ATP luminescence, 48 h | hit rate 12% among 420,000 | Potency, µM (top dose mostly 46.2 µM), for inactives: at the top dose activity change, negative = growth inhibition, usual class: inhibitors; further: on the % scale 0 is the no-effect control and ±100 the full control effect; nearly all actives have a fitted effect of over 55% in size
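Cell growth measured by CellTiter-Glo luminescence after a minimum 48 h, 37 C compound exposure with 20 nM CPT in Tdp1-knockout DT40 cells stably expressing hTDP1, seeded 400/well; qHTS titration format.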
* hit, by the source's call; ? = inconclusive; . = no result shown; [ ] = another dose, or the depositor's remark. Unless noted, the call rests on the fitted dose curve; in most records, active means well fitted curve in the direction sought with a large enough effect; inconclusive means small, poorly fitted or top-dose-only effect, or another doubt; inactive means no such curve, though single readings can be large; an effect the other way counts as inactive or inconclusive. Potency means the concentration at half of the fitted maximal effect.

SMILES	ClpP mod	TDP1 inh	TDP1 cell noCPT	TDP1 cell CPT
O=C1C(Cl)=C(Nc2ccccc2)C(=O)c2ccccc21	-1%	1%	2.9µM*	2.1µM*
O=C(NCc1cccnc1)c1cc(C2CCCCN2C(=O)OCc2ccccc2)on1 (stereo unspecified)	-3%	.	?	?
O=C(CSc1oc(-c2ccccc2)nc1S(=O)(=O)c1ccc(Br)cc1)c1ccccc1	1%	3%	10µM*	?
Cc1cccc(NC(=O)CN2C(=O)C(c3ccc(F)cc3)=NC23CCCCCC3)c1C	-3%	8%	?	?
COc1cccc(Oc2nc(-c3ccncc3)nc3ccccc23)c1	-1%	-3%	?	15µM*
CCN(CC(=O)Nc1ccc(NC(C)=O)cc1)C(=O)c1ccc(Sc2nncn2C)c([N+](=O)[O-])c1	1%	.	-1%	-4%
CC(C)(C)c1ccc(S(=O)(=O)N2CCN(c3nc(-c4ccccc4)nc4ccccc34)CC2)cc1	?	1%	-23%	-19%
COc1ccccc1-c1cc(C(F)(F)F)nc(S(=O)(=O)CCCC(=O)Nc2cc(C)on2)n1	467%	6%	1µM*	0.92µM*
O=C(Nc1ccc(S(=O)(=O)N2CCCC2)cc1)C1CCN(S(=O)(=O)c2ccc(F)cc2)CC1	?	-7%	18µM*	?
COC(=O)c1cc(NC(=O)N2c3ccccc3Sc3ccccc32)cc(C(=O)OC)c1	-6%	10%	?	?
Cc1cc(C)c2c(N)c(C(=O)Nc3ccc(C)c(C)c3)sc2n1	9%	.	?	-9%
COc1cccc(CNn2c(-c3cccc(C)c3)nc3ccccc3c2=O)c1O	1%	-4%	?	?
O=[N+]([O-])c1cccnc1N/N=C/c1ccccc1O	.	-1%	9.2µM*	?
Cc1nc(-c2ccccc2)c(-c2ccncc2)o1	.	10%	.	.
CN(C)c1ncc2nc(-c3cccc(C#N)c3)c(=O)n(C[C@H]3CCCO3)c2n1	.	.	0%	-6%
O=C(Nc1ccc(Oc2cccnc2)cc1)C1CCN(Cc2cccc(Cl)c2)CC1	-2%	4%	?	18µM*
CC1CN(C(=O)c2ccccc2Nc2ccc(SC(F)F)cc2)CC(C)O1 (stereo unspecified)	.	-1%	-27%	3%
Nc1cccc(/C=C/c2ccnc3ccccc23)c1	-1%	.	?	?
O=C(CN1C(=O)CC(c2ccco2)Sc2ccccc21)NC1CCCCC1 (stereo unspecified)	0%	.	?	?
C#CCOCCOCCOCCNc1nc(N2CCN(C(=O)[C@H](CCCCN)n3cc([C@@H](N)[C@H](C)CC)nn3)CC2)nc(N2CCN(C(=O)[C@H](CCC(=O)O)n3cc([C@@H](N)CCSC)nn3)CC2)n1	0%	0%	8%	29%
Cc1ccc(Cn2ccn(Cc3ccc(C)cc3)c(=O)c2=O)cc1	-3%	1%	-10%	-3%
Cc1cccc(N(Cc2cc3ccccc3[nH]c2=O)S(=O)(=O)c2ccccc2)c1	32µM*	-3%	?	?
O=C(C[N+]12CCCc3cccc(c31)CCC2)c1ccccc1	-30%	.	10µM*	?
COc1cccc(CC(=O)Nc2ccc(-c3nc4ccccc4s3)cc2Cl)c1	5%	-2%	?	-22%
CCC(c1nnnn1Cc1ccc(OC)cc1)N(CCCO)Cc1cc2cc3c(cc2[nH]c1=O)OCO3 (stereo unspecified)	22µM*	-5%	?	?
SMILES	ClpP mod	TDP1 inh	TDP1 cell noCPT	TDP1 cell CPT
CC(OC(=O)CCN=C1NS(=O)(=O)c2ccccc21)C(=O)Nc1ccc(F)c(F)c1F (stereo unspecified)	32µM*	-3%	11%	-1%
C[C@@H]1C(=O)N(S(=O)(=O)c2ccc([N+](=O)[O-])cc2)[C@H]1c1ccc(F)cc1	.	3%	.	.
COc1ccc(NC(=O)CC(=O)Nc2ccc(OC)cc2OC)c(OC)c1	0%	7%	12%	1%
O=C1/C(=C\c2ccc(O)c(O)c2)SC(=S)N1Cc1ccccc1	.	.	18µM*	21µM*
COc1ccc(OCc2cc(C(=O)N3C[C@H]4CC[C@H]3C4)no2)c(Cl)c1	.	0%	-26%	-3%
CCN(CC)S(=O)(=O)c1ccc(NC(=O)c2cc(-c3cccs3)nc3ccccc23)cc1	28µM*	1%	?	?
Cc1ccc(-c2nc3cc(C)c(Br)c(C)n3c2CC(C)(C)C)cc1	-4%	.	16µM*	9.2µM*
COc1cc(C(=O)NCc2ccc3c(c2)OCO3)c([N+](=O)[O-])cc1OC	0%	3%	-14%	-5%
C[n+]1ccccc1COc1ccc(C(C)(C)C)cc1	-2%	4%	2.3µM*	2.1µM*
COc1ccc(C(=O)/C=C/c2ccccc2)cc1	.	8%[56.1 µM]	23µM*	?
CC1=C(C(=O)NCc2ccccc2C)C2(CCCCC2)OC1=O	1%	-1%	-16%	-24%
O=C(O)C1CC=CCC1C(=O)N1CCN(c2nc(-c3ccccc3)c3ccccc3n2)CC1 (stereo unspecified)	-19%	-5%	?	18µM*
O=C(NCCCN1CCOCC1)c1cccc(S(=O)(=O)N2CCOCC2)c1	-1%	0%	-7%	-23%
COc1ccccc1-c1csc(C(O)c2ccccc2)n1 (stereo unspecified)	0%	.	?	23µM*
Cc1nc(-n2nc(C)c(Cc3ccccc3Cl)c2C)sc1C(=O)N1CCCCC1C (stereo unspecified)	0%	1%	21µM*	?
Cc1nc(NCc2ccccc2)c2cc[nH]c2n1	2%	.	12µM*	?
CCOc1ccc(NC(=O)CSc2oc(-c3ccc(C)cc3)nc2S(=O)(=O)c2ccc(C)cc2)cc1	0%	9%	5.8µM*	7.3µM*
O=C(c1cccc(F)c1)N1CCC2(CCN(Cc3nccs3)CC2)CC1	.	.	-23%	-1%
O=C(Nc1ccc(Oc2c(F)c(F)c(F)c(F)c2F)cc1)OC1CCN2Cc3ccccc3N=C12 (stereo unspecified)	.	9%	2.3µM*	5.2µM*
Cc1nc(Nc2ccc(S(=O)(=O)N3CCCCC3C)cc2)c2nnn(Cc3ccccc3)c2n1 (stereo unspecified)	32µM*	0%	23µM*	?
COCCNC(=O)c1sc2ncn(CC(=O)N3CCCCC3)c(=O)c2c1C	1%	1%	26µM*	?
Cc1ccc(C(=O)Nc2nc(C)c(C(=O)Nc3ccc4c(c3)CCC4)s2)cc1	.	5%	1.3µM*	1.3µM*
